# Test results published in PubChem BioAssay (NCATS).
# Inconclusive results are not listed. Entries that show only a call come without a potency. Unmarked numbers belong to inactive results. Activity calls are given as the source filed them. Calls follow the shape of the dose curve; as a rule, active = well fitted inhibition curve with a large enough effect; inconclusive = small, poorly fitted or top-dose-only effect; inactive = flat fitted curve, though single readings scatter.
# What was measured:
# [1] = test system: FAB9; test: qHTS profiling for inhibitors of Plasmodium falciparum proliferation (AID 504749); also: potency is read from the fitted curve at half-maximal effect; details: P. falciparum in erythrocytes, SYBR Green DNA, 72 h; series mostly up to 28.7 µM
# Outline: (§1)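 Fluorescence of SYBR Green-bound parasite DNA, read at 485/535 nm, served as the growth measure. Infected erythrocytes were cultured with compound 72 h; artemisinin (0.29 uM) and DMSO wells defined the normalization range.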
# [2] = test system: GB4; test: as above; details: P. falciparum in erythrocytes, SYBR Green DNA, 72 h; series mostly up to 28.7 µM
# Outline: as §1
# [3] = test system: HB3; test: as above; details: P. falciparum in erythrocytes, SYBR Green DNA, 72 h; series mostly up to 28.7 µM
# Outline: as §1
# [4] = test system: JCK; test: as above; details: P. falciparum in erythrocytes, SYBR Green DNA, 72 h; series mostly up to 28.7 µM
# Outline: as §1
# [5] = test system: N140; test: as above; details: P. falciparum in erythrocytes, SYBR Green DNA, 72 h; series mostly up to 28.7 µM
# Outline: as §1
# [6] = test system: P93_24; test: as above; details: P. falciparum in erythrocytes, SYBR Green DNA, 72 h; series mostly up to 28.7 µM
# Outline: as §1
# [7] = test system: P94_40; test: as above; details: P. falciparum in erythrocytes, SYBR Green DNA, 72 h; series mostly up to 28.7 µM
# Outline: as §1
# [8] = test system: PAD; test: as above; details: P. falciparum in erythrocytes, SYBR Green DNA, 72 h; series mostly up to 28.7 µM
# Outline: as §1
# [9] = test system: PC15; test: as above; details: P. falciparum in erythrocytes, SYBR Green DNA, 72 h; series mostly up to 28.7 µM
# Outline: as §1
# [10] = test system: PC26; test: as above; details: P. falciparum in erythrocytes, SYBR Green DNA, 72 h; series mostly up to 28.7 µM
# Outline: as §1
# [11] = test system: PC49; test: as above; details: P. falciparum in erythrocytes, SYBR Green DNA, 72 h; series mostly up to 28.7 µM
# Outline: as §1
# [12] = test system: SC27B; test: as above; details: P. falciparum in erythrocytes, SYBR Green DNA, 72 h; series mostly up to 28.7 µM
# Outline: as §1
# [13] = test system: TAB109; test: as above; details: P. falciparum in erythrocytes, SYBR Green DNA, 72 h; series mostly up to 28.7 µM
# Outline: as §1
# [14] = test system: TAB113; test: as above; details: P. falciparum in erythrocytes, SYBR Green DNA, 72 h; series mostly up to 28.7 µM
# Outline: as §1
# [15] = test system: TAB165; test: as above; details: P. falciparum in erythrocytes, SYBR Green DNA, 72 h; series mostly up to 28.7 µM
# Outline: as §1
# [16] = test system: CRL-7250; test: Cytotoxic Profiling of Annotated Libraries Using Quantitative High-Throughput Screening (AID 1296008); details: Five cell lines viability, CellTiter-Glo ATP luminescence, 48-72 h; max response: hits give low values
# Outline: (§2)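 Compounds were pin-transferred onto cells and incubated 48 or 72 hr at 37 degree Celsius, 95% humidity. CellTiter-Glo was added, plates sat 10 min at room temperature, then ATP-coupled luminescence was imaged as the viability read-out.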
# [17] = test system: HEK293; test: as above; details: Five cell lines viability, CellTiter-Glo ATP luminescence, 48-72 h; max response: hits give low values
# Outline: as §2
# [18] = test system: HaCat; test: as above; details: Five cell lines viability, CellTiter-Glo ATP luminescence, 48-72 h; max response: hits give low values
# Outline: as §2
# [19] = test system: ICS; test: qHTS profiling for inhibitors of Plasmodium falciparum proliferation (AID 504749); also: potency is read from the fitted curve at half-maximal effect; details: P. falciparum in erythrocytes, SYBR Green DNA, 72 h; series mostly up to 28.7 µM
# Outline: as §1
# [20] = test system: W2; test: as above; details: P. falciparum in erythrocytes, SYBR Green DNA, 72 h; series mostly up to 28.7 µM
# Outline: as §1
# Also: nearly all actives have a fitted effect of over 60% in size.
smiles,measurement,setting,value
ClC1=C(Cl)C2(Cl)C(CBr)CC1(Cl)C2(Cl)Cl (stereo not given),Potency,[1],inactive
same,Potency,[2],inactive
same,Potency,[3],inactive
same,Potency,[4],inactive
same,Potency,[5],inactive
same,Potency,[6],inactive
same,Potency,[7],inactive
same,Potency,[8],inactive
same,Potency,[9],inactive
same,Potency,[10],inactive
same,Potency,[11],inactive
same,Potency,[12],inactive
same,Potency,[13],inactive
same,Potency,[14],inactive
same,Potency,[15],inactive
same,max response,[16],-0.0053%
same,outcome,[17],inactive
same,outcome,[18],inactive
COc1cc(CC#N)cc(OC)c1OC,max response,[16],-2.26%
same,outcome,[18],inactive
CN(C)CCc1c[nH]c2ccccc12,max response,[16],2.04%
same,max response,[17],-13.9%
same,max response,[18],4.72%
CCCC(C)C1(CC)C(=O)N=C(S)NC1=O (stereo not given),max response,[16],-2.8%
same,max response,[18],-26.2%
CC(C(O)c1ccccc1)N(C)C/C=C/c1ccccc1 (stereo not given),max response,[16],-8.13%
same,outcome,[18],inactive
CN1C[C@@H](NS(=O)(=O)N(C)C)C[C@@H]2c3cccc4c3c(cn4C)C[C@H]21,Potency,[1],inactive
same,Potency,[2],inactive
same,Potency,[3],inactive
same,Potency,[4],inactive
same,Potency,[5],inactive
same,Potency,[8],inactive
same,Potency,[9],inactive
same,Potency,[10],inactive
same,Potency,[11],inactive
same,Potency,[12],inactive
same,Potency,[14],inactive
same,outcome,[16],inactive
same,max response,[17],-5.36%
same,outcome,[18],inactive
C[C@]12CC[C@H]3[C@@H](CCC4=CC(=O)CC[C@@]43C)[C@@H]1CC[C@@H]2C(=O)O,outcome,[16],inactive
same,outcome,[18],inactive
C[C@]12CC[C@H]3[C@@H](CC=C4C[C@@H](O)CC[C@@]43C)[C@@H]1CC[C@@H]2O,Potency,[1],inactive
same,Potency,[2],inactive
same,Potency,[3],inactive
same,Potency,[19],inactive
same,Potency,[4],inactive
same,Potency,[5],inactive
same,Potency,[6],inactive
same,Potency,[7],inactive
same,Potency,[8],inactive
same,Potency,[9],inactive
same,Potency,[10],inactive
same,Potency,[11],inactive
same,Potency,[12],inactive
same,Potency,[13],inactive
same,Potency,[14],inactive
same,Potency,[15],inactive
same,Potency,[20],inactive
same,max response,[16],-19.9%
same,max response,[17],-6.75%
same,outcome,[18],inactive
CCOC(=O)NC(O)C(Cl)(Cl)Cl (stereo not given),Potency,[1],inactive
same,Potency,[2],inactive
same,Potency,[3],inactive
same,Potency,[19],inactive
same,Potency,[4],inactive
same,Potency,[5],inactive
same,Potency,[6],inactive
same,Potency,[7],inactive
same,Potency,[8],inactive
same,Potency,[9],inactive
same,Potency,[10],inactive
same,Potency,[11],inactive
same,Potency,[12],inactive
same,Potency,[13],inactive
same,Potency,[14],inactive
same,Potency,[15],inactive
same,Potency,[20],inactive
same,max response,[16],0.547%
same,max response,[17],-1.01%
same,outcome,[18],inactive
Cc1nc2ccccc2c(=O)n1-c1ccccc1Cl,max response,[16],-16.7%
same,max response,[18],-9.75%
COP(=O)(OC)OC=C(Cl)Cl,Potency,[1],inactive
same,Potency,[2],inactive
same,Potency,[3],inactive
same,Potency,[4],inactive
same,Potency,[5],inactive
same,Potency,[6],inactive
same,Potency,[7],inactive
same,Potency,[8],inactive
same,Potency,[9],inactive
same,Potency,[10],inactive
same,Potency,[11],inactive
same,Potency,[12],inactive
same,Potency,[13],inactive
same,Potency,[14],inactive
same,Potency,[15],inactive
same,Potency,[20],10.7 µM (active)
same,outcome,[16],inactive
same,max response,[17],-1.59%
same,max response,[18],-7.81%
COc1ccc(CN2CCNCC2)c(OC)c1OC,Potency,[1],inactive
same,Potency,[3],inactive
same,Potency,[19],inactive
same,Potency,[4],inactive
same,Potency,[5],inactive
same,Potency,[6],inactive
same,Potency,[7],inactive
same,Potency,[8],inactive
same,Potency,[9],inactive
same,Potency,[11],inactive
same,Potency,[12],inactive
same,Potency,[13],inactive
same,Potency,[14],inactive
same,Potency,[15],inactive
same,max response,[16],0.0195%
same,max response,[17],-9.25%
same,outcome,[18],inactive
CC(Cc1ccccc1)NCCCCl (stereo not given),outcome,[16],inactive
same,max response,[17],0.613%
same,outcome,[18],inactive
c1cc2c(c(N3CCNCC3)c1)OCCO2,Potency,[1],inactive
same,Potency,[2],inactive
same,Potency,[3],inactive
same,Potency,[19],inactive
same,Potency,[4],inactive
same,Potency,[5],inactive
same,Potency,[6],inactive
same,Potency,[7],inactive
same,Potency,[8],inactive
same,Potency,[9],inactive
same,Potency,[10],inactive
same,Potency,[11],inactive
same,Potency,[12],inactive
same,Potency,[13],inactive
same,Potency,[14],inactive
same,Potency,[15],inactive
same,Potency,[20],inactive
same,max response,[16],-0.883%
same,max response,[17],-10.2%
same,outcome,[18],inactive
CCc1ccc(C2CCNCC2)cc1,outcome,[16],inactive
same,max response,[17],-21.3%
same,outcome,[18],inactive
CCS(=O)(=O)C(C)(C)S(=O)(=O)CC,Potency,[1],inactive
same,Potency,[2],inactive
same,Potency,[3],inactive
same,Potency,[19],inactive
same,Potency,[4],inactive
same,Potency,[5],inactive
same,Potency,[6],inactive
same,Potency,[7],inactive
same,Potency,[8],inactive
same,Potency,[9],inactive
same,Potency,[10],inactive
same,Potency,[11],inactive
same,Potency,[12],inactive
same,Potency,[13],inactive
same,Potency,[14],inactive
same,Potency,[15],inactive
same,Potency,[20],inactive
same,max response,[16],-10.9%
same,max response,[17],1.49%
CCNc1nc(Cl)nc(NCC)n1,Potency,[1],inactive
same,Potency,[2],inactive
same,Potency,[3],inactive
same,Potency,[19],inactive
same,Potency,[4],inactive
same,Potency,[5],inactive
same,Potency,[6],inactive
same,Potency,[7],inactive
same,Potency,[8],inactive
same,Potency,[9],inactive
same,Potency,[10],inactive
same,Potency,[11],inactive
same,Potency,[12],inactive
same,Potency,[13],inactive
same,Potency,[14],inactive
same,Potency,[15],inactive
same,Potency,[20],inactive
same,max response,[16],-9.95%
same,max response,[17],1.01%
COP(=S)(OC)Oc1ccc(Sc2ccc(OP(=S)(OC)OC)cc2)cc1,Potency,[1],inactive
same,Potency,[2],inactive
same,Potency,[3],inactive
same,Potency,[19],inactive
same,Potency,[4],inactive
same,Potency,[5],inactive
same,Potency,[6],inactive
same,Potency,[7],inactive
same,Potency,[8],inactive
same,Potency,[9],inactive
same,Potency,[10],inactive
same,Potency,[11],inactive
same,Potency,[12],inactive
same,Potency,[13],inactive
same,Potency,[14],inactive
same,Potency,[15],inactive
same,Potency,[20],inactive
same,max response,[16],-0.305%
same,max response,[17],3.86%
same,max response,[18],-8.51%
